# Shown are actives, neighbours in structure and some others; about 1.8% of the full set was active somewhere.
# Exocytosis inh: LAMP-1 surface exposure blockers, TALL-104 cells – cell-based, flow cytometry, MLPCN library, primary screen. TALL-104 LAMP-1 surface exposure; cells stimulated with thapsigargin and PMA. inhibition, % at 10 µM. 360,000 tested, 0.66% active. AID 651702, 2012;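 active means inhibition above about 55%, limit read from the data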
# ABCB6 inh 2: ABCB6 transporter inhibitors, primary screen, K562-ABCB6 cells, flow cytometry, MLPCN library. ATP-binding cassette sub-family B member 6 (Homo sapiens), Q9NP58. K562-ABCB6 porphyrin accumulation, 1 h; hits give low values. fluorescence ratio to DMSO, % at 10 µM. 360,000 tested, 0.19% active;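 active means fluorescence ratio to DMSO below 75%, the collection mean minus 3 SD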;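 further: signal is porphyrin accumulated inside mitochondria; 100% equals median channel fluorescence of DMSO control wells; lower ratio means ABCB6 inhibition with less porphyrin fluorescence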
# Myeloid diff 2: induction of myeloid progenitor differentiation, primary screen, cell-based, flow cytometry, MLPCN library | 360,000 tested, 1% active | ER-HoxA9 myeloid progenitors, lysozyme-GFP differentiation | calls only at 10 µM;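 active means normalized GFP-positive differentiation at or above the plate's own cutoff, the solvent-only control mean plus 3 SD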;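 further: cells exposed to compound for four days before flow analysis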
# Myeloid diff: inducers of myeloid progenitor differentiation, confirmation, cell-based, GFP/Mac1 flow cytometry, cherry pick 01; shares compounds with Myeloid diff 2; ER-HoxA9 myeloid progenitors, GFP/Mac1 double-positive flow; calls only; 2,300 tested, 2% active;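 active means share of green or green-and-red cells above 9 and 9% in run 1 or 4 and 3% in run 2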
# GFP autofluor: compound fluorescence in myeloid differentiation counter-screen | shares compounds with Myeloid diff 2 | ER-HoxA9 myeloid progenitors, no estrogen, GFP autofluorescence flow cytometry; vehicle wells 0%, positive control 100% | fluorescence response, % (test concentration not listed) | 2,300 tested, 7.4% active | AID 651707;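 active means over 5% cells positive for green fluorescent reporter, or over 2% positive for both it and APC stain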;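 further: range taken on the double positive population between DMSO and positive control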
# Active calls of the source: *; i = inactive; u = inconclusive; x = not tested or not shown; + = active, no number.
SMILES,Exocytosis inh,ABCB6 inh 2,Myeloid diff 2,Myeloid diff,GFP autofluor
Cc1cc(NC(=O)CSc2nc(C3CC3)nc3sc(C)c(C)c23)no1,-1.1,100.0,i,i,2.7*
O=C(O)C1CCCN1S(=O)(=O)c1ccc(Cl)cc1 (stereo unspecified),-13.4,98.0,i,x,x
CN(C)C(=O)c1cn(-c2ccccc2)nc1-c1cc2ccccc2oc1=O,-0.5,100.0,i,x,x
CN(c1ccccc1)S(=O)(=O)c1cccc(NC(=O)COc2ccccc2)c1,-1.6,89.0,i,x,x
COc1ccc(NC(=O)CCc2nnc3ccc(N4CCC(C)CC4)nn23)cc1,-14.0,98.0,u,x,x
CN(Cc1ccc(Cl)c(Cl)c1)C(=O)C1=CC=CN2CCS(=O)(=O)N=C12,9.9,104.0,+,+,0.0
CCOc1ccc(CN2CCNC(=O)C2CC(=O)NCc2csc(C(C)C)n2)cc1 (stereo unspecified),2.5,95.0,u,x,x
CC(C)c1nc(CNC(=O)CC2C(=O)NCCN2Cc2ccccc2)cs1 (stereo unspecified),4.1,477.0,i,i,0.0
COc1ccc(NC(=O)COC(=O)CCNS(=O)(=O)c2ccccc2)cc1OC,10.2,92.0,i,x,x
O=C(Nc1cnc2ccccc2c1)N1CCOCC1,0.7,95.0,i,i,0.0
c1ccc(OCCSc2nnc3sc4ccccc4n23)cc1,2.5,101.0,i,i,0.0
O=C(NCCc1ccccc1F)N[C@@H](Cc1ccccc1)C(=O)O,2.7,97.0,i,x,x
CC(=O)Nc1cc(-c2cccc(C(=O)NCCN(C)C)c2)cn2c(-c3ccc(S(C)(=O)=O)cc3)cnc12,4.2,105.0,+,i,5.3*
Cc1c(C(=O)Nc2ccc(Oc3ccccc3)cc2)sc2nc3n(c(=O)c12)CCC3,0.6,84.0,i,x,x
O=[N+]([O-])c1ccc(NC(=S)N2CCOCC2)cc1,0.8,97.0,i,x,x
CCCCN1CC[C@@H]2C=CC[C@H](C(=O)OC)[C@@H]2C1=O,2.3,100.0,i,x,x
CC1(C(=O)NS(=O)(=O)c2ccc(F)cc2F)CCN1C(=O)c1cccc(F)c1 (stereo unspecified),-4.2,100.0,i,x,x
Nc1nc(SCc2ccc(Br)cc2)[nH]c(=O)c1-c1ccccc1,-4.0,98.0,i,x,x
Cc1cc(Cl)ccc1NC(=S)N1CCN(Cc2ccc3c(c2)OCO3)CC1,-1.9,95.0,+,i,0.0
NC(=O)CC(NC(=O)Cc1ccc(Br)cc1)c1ccc(N2CCC(N3CCCC3)CC2)c([N+](=O)[O-])c1 (stereo unspecified),-2.9,101.0,i,x,x
CN(Cc1nc(-c2cnccn2)no1)C1CC(C)(C)NC(C)(C)C1,-3.6,102.0,i,i,0.0
O=C(COC(=O)c1ccc[n+]([O-])c1)Nc1ccc(Cl)cc1[N+](=O)[O-],-0.5,92.0,i,x,x
CN1CCN(Cc2nc(Cc3ccccc3)no2)CC1c1ccccc1 (stereo unspecified),7.6,99.0,i,i,0.0
O=c1[nH]nnc2cc(Cl)ccc12,2.5,99.0,i,x,x
O=C1C=CC(=O)c2c(O)c(N3CCN(CCO)CC3)c(Cl)c(O)c21,9.8,104.0,u,x,x
SMILES,Exocytosis inh,ABCB6 inh 2,Myeloid diff 2,Myeloid diff,GFP autofluor
COc1cc(C(=O)N2CCCC(c3nc(-c4cccs4)no3)C2)cc(OC)c1OC (stereo unspecified),-3.4,86.0,i,i,1.2
C[C@H]1CN([C@@H](C)CO)S(=O)(=O)c2ccc(Br)cc2O[C@H]1CN(C)C(=O)CN(C)C,-14.2,102.0,i,x,x
COc1cc(-c2cnc3c(NC=O)cc(-c4ccc(S(C)(=O)=O)cc4)cn23)cc(OC)c1OC,3.4,100.0,+,i,0.0
Cc1cc(=O)c(C(=O)O)c(C)n1-c1ccccc1,9.1,98.0,i,x,x
O=C1c2ccccc2C(=O)N1Cc1ccco1,-2.3,89.0,i,x,x
O=C1Nc2ccccc2Nc2ccc([N+](=O)[O-])cc21,-3.3,92.0,i,x,x

# Assay outcomes as filed in PubChem BioAssay.
